Source: PubChem BioAssay (EPA / NIEHS)
The source made the active and inactive calls. The calls were made as follows: active = hit-call score of the fitted dose curve at least 0.9, where 1 is the maximum; inactive = score below 0.9.

Columns and labels:
[1] = APR_HepG2_CellLoss_72hr: Apredica 72-hour HepG2 Assay for Cell Loss (AID 2282915); conditions: high-content imaging
How it was run: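 HepG2 cells were exposed for 72 hr to compounds at 0.39–200 uM (ten concentrations, duplicate) in 0.5% v/v final DMSO. Nuclei were stained with Hoechst 33342 after 3.7% formaldehyde fixation, imaged at 20x, and counted; fits bidirectional versus DMSO.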

[2] = APR_HepG2_P-H2AX_72hr: Apredica 72-hour HepG2 Assay for H2AX Phosphorylation (AID 2282916); conditions: imaging, actives raise or lower the signal;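 also: phospho-histone H2A.x immunostain intensity per cell marking DNA damage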
How it was run: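 Human hepatoma HepG2 cells are dosed across ten concentrations (0.39 to 200 uM, 0.5% v/v DMSO) and incubated 72 hr. Phospho-histone H2A.x is then detected by antibody staining alongside c-Jun and Hoechst, and quantified by automated fluorescence imaging.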

[3] = APR_HepG2_MitoticArrest_72hr: Apredica 72-hour HepG2 Assay for Mitotic Arrest (AID 2282918); conditions: high-content imaging, actives raise or lower the signal
How it was run: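 Read-out is phospho-histone H3 immunofluorescence with Hoechst nuclear segmentation, imaged at 20x. Human HepG2 liver cells received ten concentrations (0.39–200 uM, final DMSO 0.5% v/v) for 72 hr before fixation. Gain or loss of signal was fitted relative to DMSO.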

[4] = APR_HepG2_MicrotubuleCSK_72hr: Apredica 72-hour HepG2 Assay for Microtubule CSK Stabilty (AID 2282919); conditions: HepG2 microtubule cytoskeleton, high-content imaging, actives raise or lower the signal
How it was run: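 Ten-point dosing (0.39–200 uM, 0.5% DMSO) of HepG2 for 72 hr, with taxol as the cytoskeletal positive control. The cells were formaldehyde-fixed and then stained with alpha-tubulin/Cy5 and Hoechst. Imaging at 20x used a −2 um Z offset for tubulin.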

[5] = APR_HepG2_P-H2AX_24hr: Apredica 24-hour HepG2 Assay for H2AX Phosphorylation (AID 2282920); conditions: high-content imaging, actives raise or lower the signal
How it was run: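 HepG2, 24 hr, cpd 0.39–200 uM (10 conc, duplicate), DMSO 0.5% v/v final. Fix 3.7% formaldehyde, Triton X-100 permeabilize, anti-phospho-H2A.x 1:200 + Hoechst 2 ug/mL. Imaged, bidirectional fit vs DMSO.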

[6] = APR_HepG2_StressKinase_24hr: Apredica 24-hour HepG2 Assay for Stress Kinase (AID 2282922); conditions: HepG2 stress kinase (phospho-c-Jun) imaging, actives raise or lower the signal
How it was run: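 After 24 hr compound treatment (up to 200 uM, final DMSO 0.5% v/v), HepG2 cells are fixed and multiplex-labeled; phospho-c-Jun intensity is captured by high-content fluorescence imaging and analyzed relative to DMSO.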

[7] = APR_HepG2_p53Act_72hr: Apredica 72-hour HepG2 Assay for p53 Activation (AID 2282923); conditions: high-content imaging, actives raise or lower the signal;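 also: average cellular p53 protein immunofluorescence intensity in HepG2 cells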
How it was run: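 Imaging-based endpoint: after 72 hr compound exposure (up to 200 uM, 0.5% DMSO), fixed and permeabilized monolayers were labelled with anti-p53 antibody and imaged; signal change in either direction was fitted relative to DMSO controls.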

[8] = APR_HepG2_NuclearSize_72hr: Apredica 72-hour HepG2 Assay for Nuclear Size (AID 2282925); conditions: high-content imaging, actives raise or lower the signal
How it was run: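 Compounds (0.39–200 uM, final DMSO 0.5%) were applied to HepG2 for 72 hr. Cells were then formaldehyde-fixed, permeabilized and labelled with Hoechst 33342. Nuclear diameter was quantified from six images per well.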

[9] = ATG_CRE_CIS: Attagene CIS-FACTORIAL HepG2 Assay for human cAMP Responsive Element (CRE) binding protein 3 (AID 2282926); conditions: HepG2 CRE cis-reporter, Attagene multiplexed mRNA; actives raise or lower the signal
How it was run: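 Assay format: transient reporter transfection of HepG2, 24 h treatment, total RNA isolation with DNase I step. Reporter abundance read by fluorescence after PCR and capillary separation; DMSO-normalised gain or loss fitting.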

[10] = target: CCAAT/enhancer-binding protein beta (Homo sapiens) (UniProt P17676); test: ATG_C_EBP_CIS: Attagene CIS-FACTORIAL HepG2 Assay for human CCAAT/Enhancer Binding Protein (C/EBP) beta (AID 2282927); conditions: HepG2 Attagene cis-factorial transcription factor reporter; actives raise or lower the signal
How it was run: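 Chemical-treated HepG2 cells (24 h) bearing cis-regulated reporter constructs were processed for total RNA, then reverse transcription, PCR amplification, fluorescent primer extension and fragment analysis; gain- and loss-of-signal were fitted against DMSO.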

[11] = ATG_CMV_CIS: Attagene CIS-FACTORIAL HepG2 Assay for human CMV (Internal Marker) (AID 2282928); conditions: HepG2 CMV promoter reporter, transcription factor profiling; actives raise or lower the signal;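 also: endpoint acts as a background internal control marker rather than a target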
How it was run: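 Readout: fluorescent reporter cDNA fragments separated by capillary electrophoresis after RT-PCR and HpaI cut. Cells: HepG2 carrying transfected cis-promoter reporter constructs, dosed 24 h. Endpoint serves as background internal-marker control, fit bidirectionally versus DMSO.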

[12] = ATG_DR4_LXR_CIS: Attagene CIS-FACTORIAL HepG2 Assay for human Liver X Receptor (LXR), DR4 submotif (AID 2282929); conditions: HepG2 Attagene DR4 cis-reporter, mRNA transcription; actives raise or lower the signal
How it was run: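 The endpoint is DR4-element-driven reporter transcripts after 24 h chemical exposure of transfected HepG2 cells. These were measured via RT-PCR and capillary electrophoresis, and gain or loss of signal was fitted relative to DMSO controls.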

[13] = target: Aryl hydrocarbon receptor (Homo sapiens) (UniProt P35869); test: ATG_Ahr_CIS: Attagene CIS-FACTORIAL HepG2 Assay for human Aryl Hydrocarbon Receptor (Ahr) (AID 2282930); conditions: HepG2 AhR cis-factorial reporter transcription; actives raise or lower the signal
How it was run: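 Following 24 h of chemical dosing, transfected HepG2 liver cells with cis-driven reporter units were lysed for RNA; reporter mRNA was quantified via RT-PCR and capillary electrophoresis, and responses fitted bidirectionally from DMSO.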

[14] = ATG_AP_1_CIS: Attagene CIS-FACTORIAL HepG2 Assay for human Activator Protein 1 (AP-1) (AID 2282931); conditions: HepG2 Attagene cis-factorial AP-1 reporter mRNA; actives raise or lower the signal
How it was run: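 Readout is reporter transcript level from endogenous transcription factor activity, quantified by RT-PCR with fluorescent primer extension and capillary electrophoresis. Transiently transfected HepG2 cells, 24 h exposure. Curves fitted both directions versus DMSO.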

[15] = ATG_AP_2_CIS: Attagene CIS-FACTORIAL HepG2 Assay for human Activator Protein 2 (AP-2) (AID 2282932); conditions: HepG2 AP-2 cis-reporter, Attagene transcription factor profiling; actives raise or lower the signal
How it was run: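 Cells (HepG2) transfected with promoter-driven reporter constructs, treated 24 h. Total RNA reverse-transcribed, reporter cDNA PCR-amplified, FAM-labelled by primer extension, digested, resolved by capillary electrophoresis. Activity fitted both directions versus DMSO.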

[16] = ATG_BRE_CIS: Attagene CIS-FACTORIAL HepG2 Assay for human Bone Morphogenetic Protein (BMP) Response Element (BRE) (AID 2282933); conditions: HepG2 BMP response element reporter, Attagene transcription factor profiling; actives raise or lower the signal
How it was run: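 A HepG2 multiplex reporter system measured inducible reporter mRNA 24 h post-dosing. Detection: RT-PCR, 6-FAM primer extension, HpaI digestion, capillary electrophoresis. Activity fitted bidirectionally relative to DMSO.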

[17] = target: Retinoic acid receptor alpha (Homo sapiens) (UniProt P10276); test: ATG_DR5_RAR_CIS: Attagene CIS-FACTORIAL HepG2 Assay for human Retinoic Acid Receptor Alpha (RARE), DR5 submotif (AID 2282934); conditions: HepG2 Attagene cis-factorial RARE DR5 reporter, mRNA; actives raise or lower the signal;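 as to AC50: reporter responds to endogenous RAR alpha beta and gamma in HepG2 not RARA alone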
How it was run: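 Transfected HepG2 reporter cells are exposed to chemicals for 24 h. Then RNA is extracted and the DR5 element reporter transcript is measured by RT-PCR and capillary electrophoresis, with bidirectional curve fitting relative to DMSO.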

[18] = APR_HepG2_StressKinase_72hr: Apredica 72-hour HepG2 Assay for Stress Kinase (AID 2282921); conditions: HepG2 stress kinase (phospho-c-Jun) imaging, actives raise or lower the signal
How it was run: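 After a 72 h compound treatment spanning 0.39 to 200 uM, formaldehyde-fixed cells are labelled for phosphorylated c-Jun and nuclei, imaged by automated fluorescence microscopy, and activity is fitted in both directions relative to DMSO controls.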

[19] = APR_HepG2_MitoMass_72hr: Apredica 72-hour HepG2 Assay for Mitochondrial Mass (AID 2282924); conditions: high-content imaging, actives raise or lower the signal;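 also: MitoTracker Red CMXRos stain intensity per cell imaged as mitochondrial mass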
How it was run: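 Steps: treat HepG2 72 hr (0.39–200 uM, duplicate wells); load MitoTracker Red CMXRos, 250 nM, 30 min; fix with 3.7% formaldehyde, permeabilise with 0.5% Triton X-100; capture images, nuclei via Hoechst 33342; fit bidirectionally against DMSO.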

Measured: AC50

Sequence of Retinoic acid receptor alpha (Homo sapiens) (P10276 whole entry, looked up): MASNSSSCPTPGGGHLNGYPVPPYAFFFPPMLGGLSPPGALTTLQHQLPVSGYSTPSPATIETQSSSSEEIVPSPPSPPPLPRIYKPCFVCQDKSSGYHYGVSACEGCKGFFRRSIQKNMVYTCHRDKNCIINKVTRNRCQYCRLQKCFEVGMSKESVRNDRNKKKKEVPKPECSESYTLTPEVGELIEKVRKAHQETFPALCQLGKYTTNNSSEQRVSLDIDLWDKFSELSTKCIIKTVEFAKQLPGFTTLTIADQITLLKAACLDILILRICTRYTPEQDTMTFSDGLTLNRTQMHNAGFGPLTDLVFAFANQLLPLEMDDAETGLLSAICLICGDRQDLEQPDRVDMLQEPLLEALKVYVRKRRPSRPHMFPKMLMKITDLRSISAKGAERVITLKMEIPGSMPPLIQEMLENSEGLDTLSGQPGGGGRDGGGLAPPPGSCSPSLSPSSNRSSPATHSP
Sequence of Aryl hydrocarbon receptor (Homo sapiens) (P35869 whole entry, looked up): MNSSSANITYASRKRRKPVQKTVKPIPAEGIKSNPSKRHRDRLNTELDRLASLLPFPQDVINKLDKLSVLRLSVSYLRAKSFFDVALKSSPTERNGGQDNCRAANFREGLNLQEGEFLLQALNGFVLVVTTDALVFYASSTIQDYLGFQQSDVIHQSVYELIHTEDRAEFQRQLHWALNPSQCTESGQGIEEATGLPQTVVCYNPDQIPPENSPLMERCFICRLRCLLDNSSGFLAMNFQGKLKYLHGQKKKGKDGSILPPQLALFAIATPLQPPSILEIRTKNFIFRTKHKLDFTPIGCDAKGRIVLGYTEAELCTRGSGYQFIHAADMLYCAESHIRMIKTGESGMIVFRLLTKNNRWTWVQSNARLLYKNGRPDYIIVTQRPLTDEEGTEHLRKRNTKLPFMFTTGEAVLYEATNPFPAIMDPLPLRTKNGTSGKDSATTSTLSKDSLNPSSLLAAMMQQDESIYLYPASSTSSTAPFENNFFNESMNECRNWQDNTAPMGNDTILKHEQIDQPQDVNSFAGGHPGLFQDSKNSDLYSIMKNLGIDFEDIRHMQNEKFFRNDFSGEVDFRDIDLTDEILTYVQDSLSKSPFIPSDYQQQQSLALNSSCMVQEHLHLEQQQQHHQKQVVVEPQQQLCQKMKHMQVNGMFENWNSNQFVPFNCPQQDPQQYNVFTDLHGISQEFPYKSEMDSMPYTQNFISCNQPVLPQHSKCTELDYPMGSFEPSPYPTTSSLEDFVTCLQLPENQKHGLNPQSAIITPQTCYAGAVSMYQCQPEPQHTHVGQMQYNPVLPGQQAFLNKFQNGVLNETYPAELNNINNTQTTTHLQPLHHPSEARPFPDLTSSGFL
Sequence of CCAAT/enhancer-binding protein beta (Homo sapiens) (P17676 whole entry, looked up, the tested form may be a part): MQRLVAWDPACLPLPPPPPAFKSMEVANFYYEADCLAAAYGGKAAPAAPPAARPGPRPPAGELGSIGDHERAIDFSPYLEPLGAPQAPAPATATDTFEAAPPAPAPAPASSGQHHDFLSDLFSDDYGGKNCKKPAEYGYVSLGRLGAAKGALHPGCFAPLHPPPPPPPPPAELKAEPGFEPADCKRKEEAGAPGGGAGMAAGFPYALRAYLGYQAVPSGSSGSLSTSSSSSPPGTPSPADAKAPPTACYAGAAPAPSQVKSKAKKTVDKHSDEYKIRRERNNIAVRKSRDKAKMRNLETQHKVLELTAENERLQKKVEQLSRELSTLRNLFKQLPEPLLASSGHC

CC1(C)C(C=C(Cl)Cl)C1C(=O)OC(C#N)c1cccc(Oc2ccccc2)c1 (stereo not drawn)
active: [12] 30.3 µM
not listed: [18] | [19]
inactive: all other assays above

N#Cc1c[nH]cc1-c1cccc2c1OC(F)(F)O2
active: [1] 13 µM | [2] 16.1 µM | [4] 19.3 µM | [9] 10.8 µM | [10] 8.24 µM | [11] 29 µM | [12] 1.19 µM | [15] 13.5 µM | [16] 22.2 µM
inactive: [3] | [5] | [18] | [6] | [7] | [8] | [14]

N#CN=C1SCCN1Cc1ccc(Cl)nc1
not listed: [19]
inactive: all other assays above

C=C(C)CN(CC)c1c([N+](=O)[O-])cc(C(F)(F)F)cc1[N+](=O)[O-]
active: [1] 105 µM | [4] 135 µM | [12] 50 µM | [17] 18.4 µM
not listed: [18] | [19]
inactive: all other assays above

CO/N=C(/C1=NOCCO1)c1ccccc1Oc1ncnc(Oc2ccccc2Cl)c1F
active: [1] 6.52 µM | [4] 7.25 µM | [9] 0.858 µM | [10] 0.794 µM | [14] 0.481 µM | [16] 0.918 µM
not listed: [13] | [17] | [18] | [19]
inactive: all other assays above

CC(C)Oc1cccc(NC(=O)c2ccccc2C(F)(F)F)c1
active: [1] 131 µM | [4] 100 µM | [9] 13.6 µM | [10] 5.21 µM | [11] 41.8 µM | [13] 22.2 µM | [16] 9.92 µM | [17] 9.42 µM
not listed: [19]
inactive: all other assays above

CCCCOCN(C(=O)CCl)c1c(CC)cccc1CC
active: [1] 30.6 µM | [2] 113 µM | [3] 181 µM | [4] 10.6 µM | [18] 13.2 µM | [9] 0.654 µM | [10] 0.647 µM
not listed: [17] | [19]
inactive: all other assays above

CNC(=O)N(C)c1nnc(C(C)(C)C)s1
not listed: [19]
inactive: all other assays above

CCN(CC)C(=O)C(C)Oc1cccc2ccccc12 (stereo not drawn)
active: [1] 77.6 µM | [9] 2.24 µM | [10] 1.2 µM | [13] 14.9 µM | [16] 14.4 µM
not listed: [17] | [19]
inactive: all other assays above

COC(=O)NC(=S)Nc1ccccc1NC(=S)NC(=O)OC
active: [1] 26.1 µM | [19] 41.6 µM | [9] 29 µM | [10] 28.7 µM | [13] 73.9 µM | [16] 26.3 µM
not listed: [17] | [18]
inactive: all other assays above

Cc1c(COC(=O)[C@@H]2[C@H](/C=C(\Cl)C(F)(F)F)C2(C)C)cccc1-c1ccccc1
active: [11] 11.3 µM
not listed: [19]
inactive: all other assays above

O=c1n(Cl)c(=O)n(Cl)c(=O)n1Cl
active: [13] 19.6 µM
not listed: [19]
inactive: all other assays above

CCOc1cc(C(C)(C)C)ccc1C1COC(c2c(F)cccc2F)=N1 (stereo not drawn)
active: [1] 103 µM | [4] 47.2 µM | [9] 4.09 µM | [12] 13.2 µM | [17] 4.26 µM
not listed: [7] | [18] | [19]
inactive: all other assays above

Cc1ccc(N=CN(C)C=Nc2ccc(C)cc2C)c(C)c1
active: [3] 82.4 µM | [4] 163 µM | [5] 154 µM
not listed: [18]
inactive: all other assays above

Cn1c(-c2ccccc2)cc(-c2ccccc2)[n+]1C
not listed: [19]
inactive: all other assays above
